# Shiga toxin inh: Shiga toxin inhibition | Vero cells, Shiga toxin protein synthesis inhibition reporter | 290,000 compounds, 9.2% hits | AID 2315 | inhibition, % at 38.7 µM; in the data active = inhibition mostly above about 28%, no sharp cut-off; inactive = mostly below about 43%; also: 0% is about no effect
# Pf growth 48h: inhibits P. falciparum growth in the first generation, 48 h. 310,000 compounds, 5.9% hits. Potency, µM (series often up to 28.7 µM), inactives show top-dose activity change, negative = inhibition, actives largely listed as inhibitors. P. falciparum luciferase growth in erythrocytes, 48 h; also: potency is read from the fitted curve at half-maximal effect; % is scaled to controls: 0 for no effect and ±100 for the full control effect
#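 In quantitative HTS format, infected erythrocytes bearing luciferase-reporter parasites were treated for a single generation at 37 C. Luminescence after adding detection reagent served as the growth measure.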
# Cycloheximide cs: counter-screen hit for Shiga toxin inhibitors, cycloheximide; cell reporter, cycloheximide protein synthesis inhibition counterscreen; max response, %; 300,000 compounds, 12% hits; AID 2314; in the data active = max response mostly above about 13%, no sharp cut-off; inactive = mostly below about 14%; also: read at 38.3 µM for the half of the compounds with a filed dose; 0% is about no effect
# Pf growth 96h: P. falciparum growth inhibition at 96 hour, primary screen for plastid delayed-death inhibitors; AID 504834; Potency, µM (doses to about 28.7 µM), for inactives: top-dose activity change, negative = inhibition, most hits filed as inhibitors; P. falciparum luciferase reporter growth, 96 h; 320,000 compounds, 6.9% hits; also: potency is read from the fitted curve at half-maximal effect; % is scaled to controls: 0 for no effect and ±100 for the full control effect
#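 Two parasite generations (96 h, 37 C, 5% CO2) of compound exposure in infected erythrocytes (0.05% parasitemia, 2% hematocrit). Luciferase-reporter P. falciparum; decreased luminescence indicates inhibited growth, aimed at apicoplast-acting delayed death.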
# HCV inh: HCV inhibition | Potency, µM (series often up to 41.8 µM), without a hit: at the top dose activity change, negative = inhibition, most hits filed as inhibitors | 340,000 compounds, 3.4% hits | Huh7.5.1 HCVcc-Cre infection, luciferase reporter, 44 h; also: potency is read from the fitted curve at half-maximal effect; % is scaled to controls: 0 for no effect and ±100 for the full control effect
#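 HCVcc-Cre virus at an moi near 0.5 was added right after compound to cells cultured 4 h from seeding (1,000 cells/well). Luciferase activity was determined 44 h later, 15 min after substrate addition at RT.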
# AMA1 RON2 block: AMA1-RON2 (P. falciparum) interaction inhibition. AlphaScreen AMA1-biotinylated RON2 peptide binding. Potency, µM (doses to about 58.2 µM), for the others: top-dose activity change, negative = inhibition, most hits filed as inhibitors. 360,000 compounds, 0.2% hits. AID 720542;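 also: potency is read from the fitted curve at half-maximal effect; 0% = vehicle wells and -100% = peptide control; nearly all actives have a fitted effect of over 45% in size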
#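 AMA1 (3D7) with his tag at 25 nM final met compounds first, then biotinylated RON2 peptide at 25 nM; detection used donor plus acceptor beads, 10 µg/mL apiece, read by AlphaScreen after 30 min at room temperature.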
# * hit, by the source's call; ? = inconclusive; . = no result shown; [ ] = dose if it differs, or a comment. Only some compounds are listed: those with a hit (about 21% of all), similar ones and a draw of the others. Unless noted, calls follow the shape of the dose curve; as a rule, active = well fitted curve in the direction sought with a large enough effect; inconclusive = small, poorly fitted or top-dose-only effect, or another doubt; inactive = no such curve, though single readings can be large; an effect the other way counts as inactive or inconclusive.
SMILES,Shiga toxin inh,Pf growth 48h,Cycloheximide cs,Pf growth 96h,HCV inh,AMA1 RON2 block
CCN(CC1CCCO1)C(=O)CCc1nnc(CCc2ccc(OC)cc2)o1 (stereo unspecified),48.1*,-17.7%,25.4*,-10.4%,9.1%,-7.4%
O=C1NC(=Nc2ccccc2)/C(=C/c2ccco2)S1,-7.1,?,9.3,?,11.2µM*,-23.2%
Cc1ccc(NC(=S)NNc2ncc(C(F)(F)F)cc2Cl)c(C)c1,-5.6,.,-3.1,?,?,95.5%
COc1ccc2oc(=O)c(C(=O)NC3CCCCCC3)cc2c1,.,31.2%,22.8*,?,-13.9%,-7.6%
O=C(Nc1ccc(Oc2cccc(C(F)(F)F)c2)nc1)c1ccccc1,-1.8,10.4µM*,-2.8,14.7µM*,?,-15.0%
COc1ccc(NC(=O)c2sc(-c3ccccc3)nc2C)c(OC)c1,2.2,-12.2%,-6.0,150.7%,-13.5%,-9.0%
CC(=O)c1cccc(NC(=O)c2cc(C(C)C)on2)c1,83.6*,.,40.0*,-14.7%,-12.7%,-4.2%
COCOc1ccc(C2CC(=O)c3c(OCOC)cc(OCOC)cc3O2)cc1 (stereo unspecified),.,.,.,.,?,-5.8%
O=C(NCC(=O)N1CC(O)CC1C(=O)N1CC(O)CC1C(=O)OCc1ccccc1)OCc1ccccc1 (stereo unspecified),87.7*,8.6%,20.1,11.3%,3.2%,3.9%
COC(=O)[C@@]12C[C@@H](CC(=O)NCc3ccccc3)C(=O)N(Cc3ccccc3)C1=CCC(C)(C)C2,.,.,.,.,.,-16.2%
NC(=O)N/N=C/c1c(Sc2nnnn2-c2ccccc2)nc2ccccn2c1=O,17.8,4.65µM*,-3.0,?,?,15.0%
COc1ccc(C)cc1COC(=O)c1[nH]c(C)c(C(C)=O)c1C,5.3,?,-1.5,11.7µM*,?,-8.1%
CCOC(=O)c1cnc2c(OC)cccc2c1Nc1ccc2c(c1)OCCO2,27.8*,2.33µM*,28.7*,?,?,-4.5%
Fc1cccc(C[n+]2csc3ccccc32)c1,9.1,?,2.4,50.2%,-13.5%,-1.3%
C/C(=N\NC(=S)NC1CCCCC1)c1cccc(C(F)(F)F)c1,3.1,3.7µM*,-0.9,?,-25.7%,111.7%
COC(=O)CCC(NC(=O)c1cc(-c2ccc3c(c2)OCCO3)oc1C)C(=O)OC (stereo unspecified),17.6,?,15.7,26.4%,-25.0%,-24.3%
COCC1CCCCN1C(=O)c1cccc(OC2CCN(C(=O)C3CC3)CC2)c1 (stereo unspecified),81.3*,?,50.2*,25.9%,-6.6%,0.0%
O=C(Cc1ccc(F)cc1)N[C@@H]1c2ccccc2CC[C@@H]1OCc1ccccc1,.,.,.,.,-0.1%,13.3%
COc1ccc(C(=O)Nc2ccc([N+](=O)[O-])cn2)c(OC)c1,107.3*,195.8%,35.6*,47.4%,16.1%,5.7%[11.6 µM]
COc1cc2c(oc(=O)c3cc(C)cc(OC)c32)c2c(C3OC(C)C(O)C(C)(O)C3O)ccc(O)c12 (stereo unspecified),.,.,.,.,?,-2.7%
O=C(NC1C2CCCC1CN(C1CC1)C2)c1ccc(Cl)cc1 (stereo unspecified),0.6,?,-1.9,?,?,5.0%
COc1ccc(-c2oc3ccccc3c2C(=O)OCc2ccc(O)cc2)cc1,27.7*,142.7%,24.3*,47.2%,?,0.6%
COc1ccc(N/N=C/c2c(O)n(-c3cccc(C)c3)c(=O)[nH]c2=O)cc1,48.1,18.6%,18.4*,11.5%,-5.1%,62.7%
COc1ccc(C2(C)NC(=O)N(CC(=O)Nc3ccc(Br)c(C)c3)C2=O)cc1OC (stereo unspecified),14.5,2.5%,7.9,16.0%,?,-22.3%
Clc1ccc(N=c2ssnc2Cl)cc1,39.7*,-5.6%,11.5,?,10.6%,-4.7%
SMILES,Shiga toxin inh,Pf growth 48h,Cycloheximide cs,Pf growth 96h,HCV inh,AMA1 RON2 block
CSc1nc2ccc3nc(NC(=O)c4cccs4)sc3c2s1,51.4*,-15.7%,43.5*,?,-13.2%,2.1%
CCOc1ccc(N(CC(=O)NCc2ccc(F)cc2)C(=O)CCC(=O)Nc2nccs2)cc1,-13.4,?,-1.7,?,5.2%,-12.4%
CN(CC(=O)Nc1ccc(F)cc1)C(=O)c1ccc2ccccc2n1,.,1.5%,.,3.1%,3.3%,-4.9%
CCCS(=O)(=O)NC(=O)C1(C)CCN(C(=O)Cc2cccc3ccccc23)C1 (stereo unspecified),.,.,.,.,.,-7.7%
Cc1ccnc(NC(=O)CNC(=O)c2ccccc2Br)c1,53.6*,46.0%,52.5*,52.7%,2.9%,7.3%
COCCCn1cc(CN(C)C2CN(Cc3cn(CCCOC)nn3)S(=O)(=O)C2)nn1 (stereo unspecified),.,.,.,.,.,9.8%
OC(COc1ccccc1)CN1CCCCC1 (stereo unspecified),.,.,.,.,26.3%,-4.2%
CC(C)c1csc(CN2CCC(N3CCC(C(=O)N4CCOCC4)CC3)CC2)n1,17.1,-7.6%,0.9,-2.5%,5.4%,-1.7%
CC(=O)c1c(C)[nH]c(C(=O)OCC(=O)Nc2ccccc2Cl)c1C,23.8,-16.4%,1.3,-19.2%,?,-2.6%
CC(=O)N[C@@H](Cc1c[nH]c2ccccc12)C(=O)OCc1cc(C(F)(F)F)cc(C(F)(F)F)c1,.,0.6%,.,-3.1%,36.1%,15.1%
COc1cc(C(=O)OCC(=O)Nc2ccc(N3CCOCC3)cc2)ccc1OCC(C)C,.,-16.5%,.,6.2%,-0.9%,-4.8%
O=C(O)CCC(=O)Nc1ccccc1C(=O)NCc1ccco1,-10.5,18.5%,-1.8,-9.6%,1.2%,8.2%
COC(=O)C1=C(C)N(Cc2ccccc2)C(=O)N[C@H]1c1ccccc1,-13.3,-0.4%,-4.2,?,-5.3%[8.37 µM],-2.4%
O=C(NC(=S)N1CCCCC1CO)c1cc(Br)ccc1Cl (stereo unspecified),.,46.8%,.,79.8%,5.4%,63.5%
O=C1c2sc3nc4c(c(=O)n3c2C(=O)N1c1ccccc1)CCC4,46.8*,?,6.0,?,5.3%,-11.2%
CCOC(=O)Nc1cc(C(=O)OCC)c(C)nc1C,12.4,8.4%,-5.4,11.3%,22.3%,0.0%
C=CCn1c(NC(=O)c2ccco2)nc2ccccc21,-22.0,11.7µM*,17.0,11.4%,-19.3%,77.2%
Cc1ccc2[nH]c(=O)c(CN(CCCN(C)C)C(=O)Nc3ccc(Cl)cc3)cc2c1,-3.6,-15.7%,-2.8,.,10µM*,2.5%
O=C(Nc1nnc(C2CC2)o1)c1ccc(S(=O)(=O)N2CCCc3ccccc32)cc1,18.6,.,-1.5,?,-12.2%,59.5%
CCCC(=O)NC(c1ccccc1OC)c1ccc2cccnc2c1O (stereo unspecified),-14.3,1.65µM*,1.2,?,3.55µM*,-21.0%

# Source: PubChem
